These results are taken from paper PMC12136788.

T1: UNK ZnF1-6 (called full-length) (human, UniProt Q9C0B0 30-357)
T1 sequence: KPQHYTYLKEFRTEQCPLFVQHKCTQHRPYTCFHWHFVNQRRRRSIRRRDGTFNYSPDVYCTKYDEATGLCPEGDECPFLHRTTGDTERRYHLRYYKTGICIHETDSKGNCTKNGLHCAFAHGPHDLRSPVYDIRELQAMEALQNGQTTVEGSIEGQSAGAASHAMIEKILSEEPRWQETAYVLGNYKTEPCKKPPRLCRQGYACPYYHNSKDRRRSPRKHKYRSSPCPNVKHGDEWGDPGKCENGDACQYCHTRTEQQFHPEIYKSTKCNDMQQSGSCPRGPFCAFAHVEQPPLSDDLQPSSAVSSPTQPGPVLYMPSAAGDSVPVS

B1: chr1:198253062:198253183:+|CDS|ENSG00000151414|unk|total|mutant (ssRNA)
RNA: GGGAGUUCUACAGUCCGACGAUCAUGGGCUAUAAUACAUCCGCCAACUUUCGAACCGAAAAGAAAAUUGGUCGCGGACAAUUCCGUGAAGUUUACCGAGCAGCCUGUCUCUUGGAUGGAGUACCAGCCGCUUUAAAAAAAGUGCAACAGAGGAUUGAGCAUCA
B2: chr6:144852070:144852171:+|3pUTR|ENSG00000152818|unk|FALSE|unique (ssRNA)
RNA: GGGAGUUCUACAGUCCGACGAUCAAGUCCUUAAUAGUUCUUGAAACUCCUAGUUGUUUUCUUGUUGAAAGCAGACACACAUUUAGUGCACGGCUUAUUUUACCUUUCGGGUGAAAGAUCAGAUGUUUUUAUACCCUUCACUUGCAACAGAGGAUUGAGCAUCA
B3: chr22:36281679:36281692:-|3pUTR|ENSG00000100345|msi1_unk|total|mutant (ssRNA)
RNA: GGGAGUUCUACAGUCCGACGAUCUCUUGUGUCUACUCCCGGACUGGGCCCGAGGGUGGUUUACCUGCACCGUUGACUCAGUACCGUUUAAAAAUCUGCCACCUGCACAGGUAUUUUUGAAAGCAAAAUAAGGUUUUCUUUUUUCAACAGAGGAUUGAGCAUCA
B4: chr7:137227872:137228000:-|3pUTR|ENSG00000105894|msi1_unk|total|mutant (ssRNA)
RNA: GGGAGUUCUACAGUCCGACGAUCGGAACAUAAAAAGGACAUCAGCAAACAGGAUCAGUUAACUAUUGCAUUUAUAUGUACCGCCGGCUUUGUAUUCAAAAAUUAUCUACCGCUAAGUACACAAUAAGCAAAAACAAAAAGAAACAACAGAGGAUUGAGCAUCA
B5: ENSG00000165476:stop:overlap|stop_codon|ENSG00000165476|stop_codon|NA|stop_codon (ssRNA)
RNA: GGGAGUUCUACAGUCCGACGAUCAAGAGGUGCGGUACGGGUCACUAAAAUACAAAGUGAAGAAACGACCACAAGUGUAUUUUUAGUCAUCUACACGUCAAAUAUCCCAAGACAGAUUAUGCUAAAUACAUCGACUUCAUCUUCCAACAGAGGAUUGAGCAUCA
B6: ENSG00000138660:stop:overlap|stop_codon|ENSG00000138660|stop_codon|NA|stop_codon (ssRNA)
RNA: GGGAGUUCUACAGUCCGACGAUCCUGUAUUAGAACUGUCUGAUUCUGGCAUAAGGCAUUCUGACACAGAUCAACAGACUCGAUAGGGUAAAAUUGUGUGACCUUGUUUAUCAGUUAUGACCAAAUGUUAAAAACCAACUAGAACAACAGAGGAUUGAGCAUCA
B7: chr3:11557161:11557262:-|3pUTR|ENSG00000144560|msi1|total|mutant (ssRNA)
RNA: GGGAGUUCUACAGUCCGACGAUCCCUCUGACUUUAUACUGUUAUUACUGCAUUUAUUAUUUGCUAUAUUAACCGCUACUAACCCGAAAUCCGAUGAAGCAAGCAUGACAGACACAGCUGUGGAGGUCACAGCUGCUCCUUUUUCAACAGAGGAUUGAGCAUCA
B8: ENSG00000198589:be:win_7201|CDS|ENSG00000198589|bound_else_gene|NA|bound_elsewhere_windowed (ssRNA)
RNA: GGGAGUUCUACAGUCCGACGAUCGAGAGUGAAUUUGUUUCCUGCCAGCUUCACCAAUGGAUUGAUCUCAUUUUUGGCUAUAAACAGCAAGGACCAGAAGCUGUCCGAGCCCUCAAUGUGUUCUAUUACUUGACCUAUGAAGGACAACAGAGGAUUGAGCAUCA
B9: ENSG00000124766:be:win_1851|3pUTR|ENSG00000124766|bound_else_gene|NA|bound_elsewhere_windowed (ssRNA)
RNA: GGGAGUUCUACAGUCCGACGAUCAGAGACUUGAAGGAGUCUCCCCCUUCCUGCAUCACCACCUUGGUUUUGUUUUAUUUUGCUUCUUGGUCAAGAAAGGAGGGGAGAACCCAGCGCACCCCUCCCCCCCUUUUUUUAAACGCGCAACAGAGGAUUGAGCAUCA
B10: chr9:125236489:125236593:-|3pUTR|ENSG00000044574|msi1_unk|total|mutant (ssRNA)
RNA: GGGAGUUCUACAGUCCGACGAUCUGCCGACACUGAUCUGCCCGUGCUGUAAUAUUGUAAAUACUGGACUCAGGAACUUUUGUCCGGAAAAAAUUGAAAGAACUUAAGUCUCGAAUGUAAUUGGAAUCUUCACCUCAGAGUGGACAACAGAGGAUUGAGCAUCA
B11: chr12:64128047:64128160:+|CDS|ENSG00000196935|unk|FALSE|unique (ssRNA)
RNA: GGGAGUUCUACAGUCCGACGAUCGGCAGCCUGACCAACAUCAGCCGGCACGACUCCCUCAAGAAGAUCGACAGCCCUCCCAUUAGAAGGUCCACGUCAUCAGGGCAAUACACGGGCUUCAAUGACCACAAGCCACUGGACCCACAACAGAGGAUUGAGCAUCA
B12: chr11:30010719:30012678:-|CDS|ENSG00000182255|control|control|control (ssRNA)
RNA: GGGAGUUCUACAGUCCGACGAUCUUUGCUCAAGAAAUUUCGGAGCUCUACUUCUUCUUCCCUGGGGGACAAGUCAGAGUAUCUAGAGAUGGAAGAAGGAGUUAAGGAAUCUCUGUGUGCAAAGGAGGAGAAGUGUCAGGGAAACAACAGAGGAUUGAGCAUCA
B13: chr11:101473508:101473773:-|CDS|ENSG00000137672|control|control|control (ssRNA)
RNA: GGGAGUUCUACAGUCCGACGAUCUCCUCAAAUAAUAUCUGAAGGUCUUUAUGCAAUUGCUGUAGUUUUAAGUUUCUCUAGGAUAGCUUAUAUUUUACCAGCAAAUGAAAGCUUUGGACCUCUGCAGAUAUCACUUGGAAGAACCAACAGAGGAUUGAGCAUCA
B14: ENSG00000092201:stop:overlap|stop_codon|ENSG00000092201|stop_codon|NA|stop_codon (ssRNA)
RNA: GGGAGUUCUACAGUCCGACGAUCUUCCCCGCGUGCCAGCCUUGGUCAUGCAUAGCAGCACCUCUCGCAGUCUCUUCCCGCCCUAGAAGAGGCAACAUCCUUCCCUCCUACUCCGUGGUCACGUCUUGCUGCCCUCCCCUGCCGCAACAGAGGAUUGAGCAUCA

In all, about 5,800 sequences were measured (“enrichment r”: median about 0.68, highest 2% from about 11 on). A selection follows.

The target in the test is T1, UNK ZnF1-6 (called full-length). Briefly: nsRBNS (natural sequence RNA bind-n-seq); RBNS binding buffer (assumed for nsRBNS): 25 mM Tris pH 7.5, 150 mM KCl, 3 mM MgCl2, 0.01% Triton X-100, 500 ug/ml BSA, 20 U/ml SUPERase-In, 4 C; UNK is unkempt and MSI1 is Musashi-1; names of the RNAs are library labels; protein concentration not given here; high values mean tight binding.
The molecule B1 gave a binding signal of 0.411 enrichment R.

For the molecule B2, the binding signal was found to be 0.969 enrichment R.

As for B3, the binding signal was found to be 0.546 enrichment R.

The molecule B4 gave a binding signal of 0.517 enrichment R.

Take B5: the binding signal was found to be 0.648 enrichment R.

In turn, B6 registered a binding signal of 0.713 enrichment R.

B7 displayed a binding signal of 0.51 enrichment R.

For the molecule B8, the binding signal amounted to 0.478 enrichment R.

In turn, B9 returned a binding signal of 0.704 enrichment R.

Molecule B10 had a binding signal of 0.446 enrichment R.

As for B11, the binding signal came to 1.28 enrichment R.

B12: the binding signal was 0.697 enrichment R.

In the case of B13, the binding signal is 0.473 enrichment R.

Molecule B14 returned a binding signal of 0.859 enrichment R.
